Experimental findings from ChEMBL document CHEMBL1961873, “Compounds: GSK PKIS; Assays: Nanosyn kinase panel” (2012) are described below.

The term inhibition denotes the drop in the measured response relative to a control, in per cent.

Experiment [1] has as its target T1, Tyrosine-protein kinase receptor TYRO3 (Homo sapiens) (UniProt Q06418).
T1 sequence (whole entry): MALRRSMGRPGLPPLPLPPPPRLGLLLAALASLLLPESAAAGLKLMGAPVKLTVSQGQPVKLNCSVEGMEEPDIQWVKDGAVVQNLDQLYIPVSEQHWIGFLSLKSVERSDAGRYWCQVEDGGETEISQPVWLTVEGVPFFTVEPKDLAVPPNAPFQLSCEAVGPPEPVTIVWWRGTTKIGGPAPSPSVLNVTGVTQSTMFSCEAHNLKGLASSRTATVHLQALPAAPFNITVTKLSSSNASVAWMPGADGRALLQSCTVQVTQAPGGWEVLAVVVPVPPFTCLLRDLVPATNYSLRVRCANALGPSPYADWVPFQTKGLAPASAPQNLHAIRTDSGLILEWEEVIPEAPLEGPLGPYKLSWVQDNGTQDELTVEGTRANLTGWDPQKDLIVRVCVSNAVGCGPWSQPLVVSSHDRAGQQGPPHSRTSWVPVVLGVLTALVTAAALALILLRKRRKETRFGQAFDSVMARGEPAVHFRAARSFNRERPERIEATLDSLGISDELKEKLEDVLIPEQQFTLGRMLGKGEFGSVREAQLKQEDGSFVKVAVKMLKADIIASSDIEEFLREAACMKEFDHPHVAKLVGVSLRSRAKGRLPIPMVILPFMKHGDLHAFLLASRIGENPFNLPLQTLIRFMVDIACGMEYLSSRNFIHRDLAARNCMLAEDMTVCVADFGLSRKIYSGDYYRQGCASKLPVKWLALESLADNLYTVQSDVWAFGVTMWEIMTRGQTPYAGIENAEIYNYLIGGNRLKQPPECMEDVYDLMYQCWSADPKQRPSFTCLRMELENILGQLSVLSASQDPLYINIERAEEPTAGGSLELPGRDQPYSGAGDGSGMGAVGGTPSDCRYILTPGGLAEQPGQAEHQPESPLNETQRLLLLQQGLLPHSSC
To be noted: at 1 µM.

Experiment [2] addresses Tyrosine-protein kinase Yes (Homo sapiens) (UniProt P07947). As to conditions: at 0.1 µM.
The target is the same in experiment [3]. As to conditions: at 1 µM.
In experiment [4] the target is T2, Tyrosine-protein kinase ZAP-70 (Homo sapiens) (UniProt P43403).
T2 sequence (whole entry): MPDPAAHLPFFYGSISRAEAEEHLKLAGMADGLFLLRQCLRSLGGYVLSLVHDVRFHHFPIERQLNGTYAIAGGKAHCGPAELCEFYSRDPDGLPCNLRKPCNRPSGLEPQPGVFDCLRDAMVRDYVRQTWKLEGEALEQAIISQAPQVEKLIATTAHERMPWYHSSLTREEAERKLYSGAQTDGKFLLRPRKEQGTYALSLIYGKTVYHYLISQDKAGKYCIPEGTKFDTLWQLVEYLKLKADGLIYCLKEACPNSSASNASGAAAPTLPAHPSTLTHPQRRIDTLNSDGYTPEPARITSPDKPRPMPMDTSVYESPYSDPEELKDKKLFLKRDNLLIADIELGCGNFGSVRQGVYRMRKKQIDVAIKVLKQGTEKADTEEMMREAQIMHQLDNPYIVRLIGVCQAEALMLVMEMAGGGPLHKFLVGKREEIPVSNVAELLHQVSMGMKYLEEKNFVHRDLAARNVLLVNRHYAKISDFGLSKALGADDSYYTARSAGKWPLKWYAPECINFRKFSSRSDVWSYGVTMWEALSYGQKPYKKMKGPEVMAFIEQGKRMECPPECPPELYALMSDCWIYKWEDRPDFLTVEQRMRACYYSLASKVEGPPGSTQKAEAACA
To be noted: at 0.1 µM.

Experiment [5] deals with T2, Tyrosine-protein kinase ZAP-70 (Homo sapiens). As to conditions: at 1 µM.
Experiment [6] deals with Serine/threonine-protein kinase B-raf (Homo sapiens) (UniProt P15056). To be noted: at 0.1 µM.
Sequence of Serine/threonine-protein kinase B-raf (Homo sapiens) (P15056 whole entry): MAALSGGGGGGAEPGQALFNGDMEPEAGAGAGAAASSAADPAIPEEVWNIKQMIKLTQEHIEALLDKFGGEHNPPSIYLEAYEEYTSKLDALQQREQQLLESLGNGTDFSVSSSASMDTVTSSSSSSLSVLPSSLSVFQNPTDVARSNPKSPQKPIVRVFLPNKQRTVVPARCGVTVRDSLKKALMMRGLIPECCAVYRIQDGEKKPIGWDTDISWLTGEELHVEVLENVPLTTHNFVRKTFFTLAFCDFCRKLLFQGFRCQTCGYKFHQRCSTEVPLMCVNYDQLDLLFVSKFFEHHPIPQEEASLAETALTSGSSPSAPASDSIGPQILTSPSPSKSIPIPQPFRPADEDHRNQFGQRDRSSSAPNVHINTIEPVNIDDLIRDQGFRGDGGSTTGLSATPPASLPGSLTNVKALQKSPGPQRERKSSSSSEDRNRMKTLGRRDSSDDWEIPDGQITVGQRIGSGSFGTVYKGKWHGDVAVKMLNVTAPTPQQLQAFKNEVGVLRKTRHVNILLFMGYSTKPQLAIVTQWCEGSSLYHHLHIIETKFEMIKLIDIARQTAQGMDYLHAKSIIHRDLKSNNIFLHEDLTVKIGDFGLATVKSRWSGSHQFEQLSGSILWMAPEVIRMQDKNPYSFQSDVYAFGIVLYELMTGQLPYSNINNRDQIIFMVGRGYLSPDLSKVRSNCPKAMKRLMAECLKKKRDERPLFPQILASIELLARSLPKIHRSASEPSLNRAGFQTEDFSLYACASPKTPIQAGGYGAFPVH
Experiment [7] has the same target. As to conditions: at 1 µM.
In experiment [8] the test system is Serine/threonine-protein kinase B-raf (Homo sapiens), P15056 [V600E]. To be noted: at 0.1 µM.
Sequence of Serine/threonine-protein kinase B-raf (Homo sapiens), P15056 [V600E] (P15056 whole entry V600E): as the sequence (P15056 whole entry) above, with V600E counted along it
For experiment [9] the test system is unchanged. As to conditions: at 1 µM.
Experiment [10] has as its target RAF proto-oncogene serine/threonine-protein kinase (Homo sapiens) (UniProt P04049). To be noted: at 0.1 µM.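 Also: values are mean CRAF kinase inhibition from profiling of the GSK Published Kinase Inhibitor Set.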

Sequence of RAF proto-oncogene serine/threonine-protein kinase (Homo sapiens) (P04049 whole entry): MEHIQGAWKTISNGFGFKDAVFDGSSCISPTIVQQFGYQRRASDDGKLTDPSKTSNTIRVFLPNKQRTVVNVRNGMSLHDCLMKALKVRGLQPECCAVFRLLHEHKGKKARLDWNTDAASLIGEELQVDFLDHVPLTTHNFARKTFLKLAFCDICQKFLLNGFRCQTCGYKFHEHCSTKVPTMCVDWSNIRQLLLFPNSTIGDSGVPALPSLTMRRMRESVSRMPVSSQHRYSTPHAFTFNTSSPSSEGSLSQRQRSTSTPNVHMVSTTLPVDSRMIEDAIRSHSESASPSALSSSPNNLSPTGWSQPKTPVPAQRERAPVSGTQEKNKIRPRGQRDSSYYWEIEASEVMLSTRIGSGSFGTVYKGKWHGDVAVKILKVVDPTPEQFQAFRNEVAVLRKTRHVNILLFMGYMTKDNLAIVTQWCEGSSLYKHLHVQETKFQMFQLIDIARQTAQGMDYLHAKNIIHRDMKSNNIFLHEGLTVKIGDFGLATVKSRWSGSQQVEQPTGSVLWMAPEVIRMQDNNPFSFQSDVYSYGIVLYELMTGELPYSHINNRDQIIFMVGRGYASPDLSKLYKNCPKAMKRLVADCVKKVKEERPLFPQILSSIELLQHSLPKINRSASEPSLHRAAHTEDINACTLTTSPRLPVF
Sequence of Tyrosine-protein kinase Yes (Homo sapiens) (P07947 2-543 limits assumed): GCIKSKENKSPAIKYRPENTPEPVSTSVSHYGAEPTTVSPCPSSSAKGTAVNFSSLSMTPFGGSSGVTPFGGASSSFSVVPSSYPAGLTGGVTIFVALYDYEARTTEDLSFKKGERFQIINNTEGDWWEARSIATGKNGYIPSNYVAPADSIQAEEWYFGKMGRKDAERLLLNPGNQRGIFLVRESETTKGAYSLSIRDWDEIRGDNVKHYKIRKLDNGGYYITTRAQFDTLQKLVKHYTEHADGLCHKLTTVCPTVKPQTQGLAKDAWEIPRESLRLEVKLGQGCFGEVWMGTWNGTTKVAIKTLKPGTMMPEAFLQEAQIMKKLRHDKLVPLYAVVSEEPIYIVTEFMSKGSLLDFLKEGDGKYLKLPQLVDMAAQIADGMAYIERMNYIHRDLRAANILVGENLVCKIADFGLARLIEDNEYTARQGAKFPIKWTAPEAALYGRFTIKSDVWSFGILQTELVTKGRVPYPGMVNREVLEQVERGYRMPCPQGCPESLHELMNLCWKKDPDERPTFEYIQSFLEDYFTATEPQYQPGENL

For the molecule `COc1cc2ncnc(Nc3ccc4c(cnn4Cc4ccccc4)c3)c2cc1OC`, the inhibition was 12.6% in experiment [1]; 39.4% in experiment [2]; 79.9% in experiment [3]; -3.74% in [4]; 2.96% in [5]; 3.75% in experiment [6]. Moreover, the inhibition in experiment [7] is 3.3%; in experiment [8], 2.5%; in experiment [9], 1.8%; in experiment [10], 0.11%.

In the case of `CS(=O)(=O)CCNCc1nc(-c2ccc3ncnc(Nc4ccc(OCc5cccc(C(F)(F)F)c5)cc4)c3c2)cs1`, the inhibition in [1] turned out to be 1.66%; in experiment [2], 1.94%; in [3], 3.56%; in experiment [4], 1.5%; in experiment [5], 0.78%; in experiment [6] it was 1.81%. Besides, the inhibition in experiment [7] was 2.12%; in experiment [8], 2.15%; in experiment [9], -0.18%; in experiment [10], 0.97%.

Turning to `O=C1Nc2ccc(-c3cccnc3)cc2C1=Cc1cc(Br)c(O)c(Br)c1`, the inhibition was 9.95% in [1]; 2.64% in experiment [2]; 5.79% in experiment [3]; -8.3% in experiment [5]; 8.77% in experiment [6]; 18.3% in experiment [7]. The inhibition in [8] was 8.84%; in experiment [9], 18.1%; in experiment [10], -2.68%.

For `NS(=O)(=O)c1ccc(NC=C2C(=O)Nc3ccc4ncsc4c32)cc1`, the inhibition in experiment [1] was determined as 42.4%; in [2], 9.65%; in experiment [3], 41.5%; in experiment [4] it was 3.29%; in experiment [5], 11.9%; in experiment [6], 15.4%. Also, the inhibition was 60.5% in [7], 16.6% in experiment [8], 61.2% in experiment [9] and 11.6% in experiment [10].

As to `COc1cccc(-n2ncc3c(N/N=C/c4ccc(S(C)(=O)=O)cc4)ncnc32)c1`, the inhibition in [1] is 22.4%; in experiment [2], 31.9%; in experiment [3], 57.4%; in [4] it was -3.44%; in [5] it was 1.31%; in [6], 7.5%. Besides, the inhibition was 16.4% in [7], 8.25% in experiment [8], 20.2% in [9] and -3.03% in experiment [10].

On to `OCc1ccc(-c2nc(-c3ccccn3)c(-c3ccc4c(c3)OCO4)[nH]2)cc1`, for which the inhibition in [1] was 1.02%; in experiment [2] it was 1.58%; in [3] it was -0.01%; in experiment [4], 1.4%; in experiment [5], 0.81%; in [6] it was 5.65%. Moreover, the inhibition in [7] was 7.13%; in [8], 6.24%; in [9] it was 7.48%; in [10], -1.74%.

Take `COc1cc(Nc2nccc(-c3cnn4ncccc34)n2)cc(OC)c1`: the inhibition in [1] came to 14.9%; in experiment [2], 9.16%; in experiment [3], 39.8%; in experiment [4] it was 4.5%; in experiment [5], 14.2%; in experiment [6], 3.83%. The inhibition was 28.9% in [7], 4.91% in [8], 28.7% in experiment [9] and -0.8% in experiment [10].

Take `CC(C)c1ccc(Nc2nccc(-c3cnn4ncccc34)n2)cc1`: the inhibition turned out to be 4.27% in experiment [1]; 3.25% in [2]; 6.98% in experiment [3]; 1.01% in [4]; 6.84% in experiment [5]; 4.59% in [6]. Moreover, the inhibition came to 13.7% in [7], 5.11% in experiment [8], 11.6% in [9] and 0.59% in [10].

Consider `CS(=O)(=O)Nc1cccc(-c2ccc3c(NC(=O)C4CC4)n[nH]c3c2)c1`, for which the inhibition in [1] was 17.9%; in experiment [2], 2.95%; in experiment [3], 2.86%; in [4] it was 1.35%; in experiment [5] it was 1.3%; in experiment [6], 1.25%. Besides, the inhibition in experiment [7] came out at 2.51%; in [8], 1.61%; in experiment [9] it was 2.94%; in experiment [10], 8.26%.

For the molecule `NS(=O)(=O)c1ccc(-c2cc3ccncc3cc2OCc2ccccc2)cc1`, the inhibition in experiment [1] is 4.23%; in experiment [2], 3.11%; in experiment [3], 3.16%; in [4], 0.37%; in [5] it was -0.77%; in experiment [6] it was 4.65%. The inhibition came out at 6.35% in [7], 5.61% in [8], 4.49% in [9] and 2.9% in experiment [10].

For `COc1ccc2ncnc(Nc3ccc(OCc4ccccc4)cc3)c2c1`, the inhibition in experiment [1] was determined as 3.15%; in experiment [2], 5.76%; in experiment [3] it was 22.9%; in [4], 1.97%; in [5], 1.84%; in experiment [6] it was 3.6%. For the same molecule, the inhibition in experiment [7] is 2.93%; in experiment [8], 3.51%; in experiment [9], 2.24%; in [10], -0.56%.

Take `Oc1cccc(-c2nc(-c3ccccc3)[nH]c2-c2ccncc2)c1`: the inhibition in experiment [1] is 9.74%; in [2], 4.12%; in experiment [3] it was 21.9%; in experiment [4], 3.06%; in [5], 3.35%; in experiment [6], 14.5%. Also, the inhibition in [7] worked out at 30%; in [8], 12.8%; in experiment [9], 28.9%; in experiment [10] it was 1.16%.

Take `COc1cc2ncnc(Nc3ccc(C)c(O)c3)c2cc1OC`: the inhibition is 34.5% in experiment [1]; 8.25% in [2]; 42% in [3]; 3.61% in [4]; 1.79% in [5]; 8.83% in experiment [6]. For the same molecule, the inhibition in experiment [7] came out at 10%; in experiment [8] it was 7.72%; in experiment [9], 9.15%; in [10] it was 1.3%.

On to `COC(=O)Nc1nc2cc(Oc3ccc(NC(=O)Nc4cccc(Br)c4)cc3)ccc2[nH]1`, for which the inhibition was determined as 15.3% in experiment [1]; 4.4% in [2]; 6.98% in experiment [3]; 5.03% in [4]; 3.22% in [5]; 13% in experiment [6]. The inhibition in experiment [7] was 20.6%; in [8] it was 11.3%; in experiment [9] it was 20.8%; in experiment [10], -5.74%.

Regarding `CC(C)c1ccc2c(c1)NC(=O)/C2=N/Nc1ccc(S(N)(=O)=O)cc1`, the inhibition in [1] is 2.75%; in experiment [2], 2.45%; in experiment [3], 9.19%; in experiment [4], -0.31%; in experiment [5] it was 1.5%; in [6], -0.82%. Besides, the inhibition was -1.25% in [7], 0.24% in [8], -0.56% in experiment [9] and -2.32% in experiment [10].

In the case of `Cc1ccc(Nc2ccnc(Nc3cccc(C(N)=O)c3)n2)cc1O`, the inhibition in experiment [1] is 55%; in experiment [2], 33.5%; in experiment [3] it was 78.5%; in experiment [4], -1.9%; in experiment [5], 6.83%; in [6], 6.53%. Besides, the inhibition turned out to be 10.4% in experiment [7], 5.95% in experiment [8], 8.26% in experiment [9] and 6.98% in experiment [10].

Turning to `CCn1c(-c2nonc2N)nc2c(C#CC(C)(C)O)nc(OCCNC)cc21`, the inhibition came to 3.31% in experiment [1]; 3.64% in experiment [2]; 3.28% in [3]; 1.77% in [4]; 1.49% in [5]; 6.22% in experiment [6]. Also, the inhibition in [7] amounted to 7.65%; in experiment [8], 3.6%; in [9], 3.03%; in experiment [10] it was 0.76%.
